CBX7 AlphaScr: CBX7 chromodomain binding inhibitors, primary screen, biochemical, AlphaScreen; AlphaScreen His6-CBX7 / biotin-H3K27me3 peptide binding; hits give low values; normalised signal (fraction of DMSO) (test concentration not listed); Chromobox protein homolog 7 (Homo sapiens), O95931; 1.1% of 66,000 active; in the data active = normalised signal below about 0.5
Target sequence (O95931 whole entry, looked up): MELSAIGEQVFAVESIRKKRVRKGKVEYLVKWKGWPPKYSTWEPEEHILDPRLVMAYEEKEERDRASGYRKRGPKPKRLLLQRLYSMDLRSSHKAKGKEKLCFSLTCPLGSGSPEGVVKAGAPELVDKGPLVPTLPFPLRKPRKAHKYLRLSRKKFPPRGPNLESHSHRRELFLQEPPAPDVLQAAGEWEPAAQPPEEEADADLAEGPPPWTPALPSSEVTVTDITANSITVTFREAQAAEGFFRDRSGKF
* marks the source's active call; other numbers are inactive results; ! = repeats disagree. The entries come from a sample that favours hits as a whole.

SMILES	CBX7 AlphaScr
CCOc1ccc(CNc2ccc3c(c2)ncn3C)cc1	0.69
COC(=O)c1ccccc1NC1c2ccccc2C(=O)N1c1ccccn1 (stereo not drawn)	1
COc1ccc(Nc2nc(-c3ccc(Cl)cc3)cs2)cc1	0.81
COc1ccc(C(=O)N2CC(=O)Nc3ccc(C)cc3C2c2ccc(F)cc2)cc1 (stereo not drawn)	0.74
CCc1cccc(NC(=O)C2CCN(S(=O)(=O)c3cccnc3)CC2)c1	1
CCC1CCCCN1S(=O)(=O)c1ccc(C(=O)Nc2nnc(-c3ccc(Cl)s3)o2)cc1 (stereo not drawn)	0.38*
CCc1ccc(-c2nc(SCC(=O)NCCCOC)c(-c3ccc(Cl)cc3)[nH]2)cc1	0.95
COc1ccc(C)cc1NC(=O)Cn1ncc2c1-c1ccccc1OC2	0.92
COc1cccc(Nc2nc(-c3ccccc3)cs2)c1	1.2
c1ccc2c(-c3nc(-c4ccncc4)no3)cc(-c3ccncc3)nc2c1	1.1
COc1ccc(Cl)cc1Nc1nc(-c2sc(C)nc2C)cs1	0.99
COc1ccc(C2=NOC(C(=O)N3C(C)CCCC3C)C2)cc1 (stereo not drawn)	1
COC(=O)c1c[nH]n2c(NC3CCC(C)CC3)c(-c3ccc(OC)c(OC)c3)nc12 (stereo not drawn)	0.27*
CCCCN(C)S(=O)(=O)c1ccc(C(=O)Nc2nnc(-c3cccs3)o2)cc1	0.68
CN(C(=O)Cc1nc(N)n[nH]1)C1(C(=O)Nc2ccccc2)CCCCC1	0.027*
CCOc1cc2c(cc1OCC)C(c1c(F)cccc1Cl)NCC2 (stereo not drawn)	0.98
COc1ccc(-c2nc3ccccn3c2Nc2ccc3c(c2)OCCO3)cc1	0.71
COc1ccccc1C(NC(=O)C(C)C)c1cc(Cl)c2cccnc2c1O (stereo not drawn)	0.71
COc1ccc(-c2nc3cnccn3c2NC2CCCCC2)cc1	1.3
COc1ccc(-c2csc(NC(=O)c3cc(-c4ccccc4)nc4ccccc34)n2)cc1OC	0.89
Cc1oc(-c2ccc(Cl)cc2)nc1CSCC(=O)NC1CC1	1.1
Cc1ccc(-c2nc(CSCC(=O)NC(C)C)c(C)o2)cc1	0.99
COc1ccc(OC)c(NC2c3ccccc3C(=O)N2c2ccc(Cl)cc2)c1 (stereo not drawn)	0.64
Cc1cc2ncn(CC(O)COCC3CC=CCC3)c2cc1C (stereo not drawn)	0.65
CC1CCCCC1NC(=O)CC(C(=O)N1CCc2ccccc21)n1ccnc1 (stereo not drawn)	0.98
SMILES	CBX7 AlphaScr
CCc1nnc(NC(=O)c2ccc(S(=O)(=O)N(CCOC)CCOC)cc2)o1	0.5
O=S(=O)(Cc1ccc(Br)cc1)c1nc2ncccc2[nH]1	0.92
CCCCN(CC)S(=O)(=O)c1ccc(C(=O)Nc2ccc(-c3nc4ccccc4[nH]3)cc2)cc1	0.98
Cc1ccc(NC(=O)[C@H](Cc2ccccc2)N2Cc3ccccc3C2=O)cc1F	0.68
COc1ccc(N2C(=O)c3ccc(C(=O)Nc4ccccc4C(=O)O)cc3C2=O)cc1	1.1
CCn1c(C(=O)NCc2cccc(OC)c2)cc2sc(Cl)cc21	1
CC(=O)Nc1ccccc1-c1nc2ccc(C(=O)NC3CCCC3)cc2[nH]c1=O	0.99
COc1ccc(CCNc2nc(-c3sc(N)nc3C)cs2)cc1OC	0.35*
COc1ccc(NC(=O)c2c(NCc3cccnc3)sc3c2CCCC3)c(OC)c1	0.31*
CCOC(=O)c1[nH]cnc1C(=O)Nc1ccc(OC)cc1	0.066*
COc1ccc(NC2c3ccccc3C(=O)N2c2ccc(C)cn2)cc1Cl (stereo not drawn)	0.93
COc1ccc(OC)c(NC(=O)c2c(NCc3ccc(OC)c(OC)c3)sc3c2CCC3)c1	0.71
Cc1ccc(-c2noc(CN3CCOCC3)n2)cc1	1.3
Cc1ccc2[nH]c(C)c(CCNS(=O)(=O)c3ccc(F)cc3)c2c1	0.45*
CCN(CC)c1ccc(Nc2nc(-c3c(C)nc4ncccn34)cs2)cc1	0.33*
CC(C)Cc1ccc(-c2csc(Nc3ccc(F)cc3)n2)cc1	0.8
Cc1ccc(CNC(=O)c2nc(-c3cccc(C)c3)oc2C)cc1	0.87
COc1ccc(-c2csc(Nc3cccc(C(C)=O)c3)n2)cc1OC	0.79
Cc1ccc(NC(=O)c2cnn(-c3ccc(C)c(C)c3)c2C2CCN(C(=O)OC(C)(C)C)CC2)cc1	0.98
Cc1nc2nc(SCC(=O)NC3CCCCCCC3)nn2c(C)c1Cc1ccccc1	1.1
Cc1cccc2nc(-c3ccccn3)c(Nc3ccc4c(c3)OCCO4)n12	0*
COc1ccccc1CNc1ccc2c(c1)ncn2-c1ccc(C)cc1	0.22*
Cc1cccc(OCCn2c(C)nc3ccccc32)c1	1.2
COP(=O)(OC)C(c1ccccc1)c1nc2ccccc2[nH]c1=O (stereo not drawn)	1.1
O=C(Cc1ccc(NC2=NC3CS(=O)(=O)CC3S2)cc1)N1CCc2ccccc2C1 (stereo not drawn)	1
SMILES	CBX7 AlphaScr
Cc1ccn2c(Nc3ccccc3)c(-c3ccccn3)nc2c1	0.06*
COc1ccc(NC(=O)[C@H](CCSC)N2Cc3ccccc3C2=O)cc1Cl	0.86
Cc1c(Cl)cccc1NC(=O)CN(C)S(=O)(=O)c1cccc2cccnc12	0.84
CCN(CC)S(=O)(=O)c1ccc2c(c1)N(CC(=O)NCc1ccc(F)cc1)C(=O)CO2	0.99
c1nc(Oc2ccc3c4c2CCCN4CCC3)c2c3c(sc2n1)CCCC3	0.27*
CCOC(=O)c1cnc2ccc(Br)cc2c1Nc1ccc2c(c1)OCCO2	0.84
COCCCNC(=O)CCc1c(C)nc2cc(-c3ccccc3)nn2c1C	1.1
CN(C)S(=O)(=O)c1ccc(C(=O)Nc2nnc(-c3ccc(Cl)s3)o2)cc1	0.22*
COc1ccc(-c2nnc(NC(=O)c3ccc(S(=O)(=O)N(C)Cc4ccccc4)cc3)o2)c(OC)c1	0.0014*
COc1cc(Cl)c(S(=O)(=O)NCCc2c(C)[nH]c3ccc(Br)cc23)cc1Cl	0.81
CC(=O)c1cccc(Nc2nc(-c3cccs3)cs2)c1	0.86
CCOc1ccc(-c2nnc(Nc3ccc(C(=O)N(C)C)cc3)c3ccccc23)cc1	1
O=C1CC(NCCc2ccccn2)C(=O)N1c1ccc(Cl)cc1 (stereo not drawn)	0.17*
Cc1ccn2c(NC(=O)c3ccc(F)cc3)c(-c3ccccc3)nc2c1	1.2
COc1ccc(C(=O)Nc2nc(N3C(=O)c4ccccc4C3=O)n(-c3ccccc3)n2)cc1	0.2*
CCOC(=O)N1CCC(Nc2c(NCCN3CCCCC3CC)c(=O)c2=O)CC1 (stereo not drawn)	1
CCc1nnc(NC(=O)c2ccc(S(=O)(=O)N3CCCCCC3)cc2)o1	0.043*
Cc1cc(C)c(-c2csc(NC(=O)c3ccc(-c4ccccc4)cc3)n2)c(C)c1	1
Cc1ccc(CCNC(=O)Cn2nc(-c3ccccc3)c3cc(Cl)ccc32)cc1	1
O=C(Nc1ccccc1C(=O)Nc1ccccn1)c1ccccc1	1
CN(C)c1ccc(Nc2nc(-c3ccccc3Cl)nc3ccccc23)cc1	0.3*
COC(=O)CSc1nnc(COc2cccc3cccnc23)n1-c1ccccc1	1.1
Cc1cccc(NC(=O)Cn2c(C)cc3ccccc3c2=O)n1	0.93
O=C(NCc1ccccc1Cl)C1=CCN(S(=O)(=O)c2ccc(F)cc2)CC1	1
Cc1ccc(-c2nc(CS(=O)(=O)CC(=O)N(C)CCC#N)c(C)o2)cc1	1
O=C(CSc1nc(-c2ccc(Br)cc2)[nH]c1-c1ccccc1)NCC1CCCO1 (stereo not drawn)	0.94

Source: PubChem (Bradner/Qi Labs at DFCI)
